Screening results deposited in PubChem BioAssay by several laboratories.
ERb SRC1 inh – ER-beta (human) coactivator binding inhibition; TR-FRET ER-beta LBD / SRC1-Cy5 peptide binding; receptor agonist-loaded with 1 µM estradiol; inhibition, % at 25.6 µM; 86,000 compounds, 1.3% hits; AID 633;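 active = compounds whose percent inhibition of the receptor-coactivator binding signal exceeds about 50% in the single-dose screen, limit read from the data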
Smad3 FoxH1 inh – Smad3 (human) transcription factor binding inhibition | TR-FRET Smad3/Dy647-FoxH1 peptide binding, europium anti-His | inhibition, % at 25 µM | 88,000 compounds, 0.29% hits | AID 630;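 active = compounds that reduce the energy-transfer binding signal between the protein and its labelled peptide by more than half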
Target sequence (P84022 whole entry, looked up): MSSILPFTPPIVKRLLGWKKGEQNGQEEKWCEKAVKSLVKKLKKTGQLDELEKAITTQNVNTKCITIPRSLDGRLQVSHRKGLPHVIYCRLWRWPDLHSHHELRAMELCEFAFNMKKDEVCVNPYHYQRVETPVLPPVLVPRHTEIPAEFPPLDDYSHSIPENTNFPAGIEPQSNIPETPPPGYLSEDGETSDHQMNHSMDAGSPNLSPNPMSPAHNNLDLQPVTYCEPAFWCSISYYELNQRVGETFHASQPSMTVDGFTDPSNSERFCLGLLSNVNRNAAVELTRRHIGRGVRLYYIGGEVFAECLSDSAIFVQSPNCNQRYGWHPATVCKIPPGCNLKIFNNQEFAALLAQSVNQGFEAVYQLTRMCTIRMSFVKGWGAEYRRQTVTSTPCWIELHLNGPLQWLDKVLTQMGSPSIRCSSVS
ERa SRC1 inh – blocks coactivator binding to human estrogen receptor alpha; P03372; inhibition, % at 25.6 µM; AID 629; 86,000 compounds, 1.7% hits; TR-FRET ER-alpha LBD / SRC-1 peptide, estradiol-bound; in the data active = inhibition above about 50%
Candida biofilm – kills Candida albicans biofilms. C. albicans biofilm + clotrimazole, Alamar Blue. inhibition, % at 6 µM. 85,000 compounds, 0.14% hits;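 active = inhibition above 20%; inactive = inhibition below 20%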;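 also: preformed 24 hr biofilms exposed to compound for 48 hr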
ERa coact pot – ER-alpha (human) coactivator binding potentiation. 86,000 compounds, 1.3% hits. P03372. coactivator binding (% of control), % at 25.6 µM. TR-FRET ERalpha-LBD/SRC-Cy5 coactivator binding, 2 h; 100 = basal binding, no effect; in the data active = activity above about 200%;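 also: binding measured in presence of low estradiol as agonist stimulus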
Numbers stand for hits; 0 = inactive; - = no result shown; + = active, no number; [ ] = dose if it differs, or a comment. Rows were chosen to be rich in hits. Some 3.6% of all compounds tested hit in one or more screens of this group.

SMILES | ERb SRC1 inh | Smad3 FoxH1 inh | ERa SRC1 inh | Candida biofilm | ERa coact pot
NC(=O)CSc1ncnc2c1oc1ccccc12 | 0 | 0 | 0 | 0 | 0
CC(C)O/C(=N\S(=O)(=O)c1ccc(Cl)cc1)c1ccccc1 | 0 | 0 | 0 | 0 | 0
CC(=O)c1ccccc1Oc1nc(CN2CCOCC2)nc2scc(-c3cccs3)c12 | 0 | 0 | 0 | 0 | 0
O=C(O)[C@@H]1[C@H](C(=O)NCc2cccnc2)[C@@H]2CC[C@H]1O2 | - | 0 | - | - | -
COc1ccc(-c2nc3cc(NC(=O)Cc4ccc(OC)c(OC)c4)ccc3o2)cc1 | 0 | 0 | 0 | 0 | 273[fluorescence artefact?]
CCN(CC)CCOC(=O)C1c2ccccc2Oc2ccccc21 | 74[fluorescence artefact?] | 0 | 0 | 0 | 0
Fc1cccc(CSc2ncnc3c2oc2ccccc23)c1 | 57[fluorescence artefact?] | 0 | 0 | 0 | 402[fluorescence artefact?]
Cc1nnc2sc(-c3ccc(NC(=O)c4ccc(-c5ccc(Br)cc5)o4)cc3)nn12 | 0 | 0 | 69.3 | 0 | 0
O=C(Cn1cnc2c(oc3ccccc32)c1=O)c1ccccc1 | 0 | 0 | 0 | 0 | 265.9[fluorescence artefact?]
O=C(CSc1ncnc2c1oc1ccccc12)Nc1ccc2c(c1)OCCO2 | 57[fluorescence artefact?] | 0 | 0 | 0 | 765[fluorescence artefact?]
O=C(NCCC1=CCCCC1)c1ccc2c(c1)N(Cc1ccccc1)C(=O)CS2 | 0 | 0 | 0 | 0 | 0
O=C(CSc1ccc(Cl)cc1)NCC1CCCO1 (centres undefined) | 0 | 0 | 0 | 65.3 | 0
Cc1ccnc(NC(=O)c2ccc(N3C(=O)CCC3=O)cc2)c1 | 0 | 0 | 0 | 0 | 224.3
Cc1ccc(S(=O)(=O)/N=S(\C)CC2CC2(Cl)Cl)cc1 (centres undefined) | 0 | 0 | 0 | 0 | 0
CCCn1c(CN(Cc2ccccc2)Cc2ccccc2)nc2c1c(=O)n(C)c(=O)n2C | 0 | 0 | 0 | 25 | 0
COc1ccc(-c2nnn(CC(=O)Nc3sc4c(c3C#N)CCCC4)n2)cc1 | 0 | 0 | 51[fluorescence artefact?] | 0 | 0
COc1ccc(C(=O)Nc2nc(-c3cccs3)cs2)cc1 | 0 | 0 | 0 | 0 | 0
CC(C)c1ccc(NC(=O)C2CC(=O)N=C(N)S2)cc1 (centres undefined) | 0 | 0 | 0 | 0 | 0
CCOC(=O)c1c(C)[nH]c(C(=O)CSc2nnnn2-c2ccc(C)cc2)c1C | 0 | 0 | 0 | 0 | 0
CCN1CCN(Cc2c(O)c(Cl)cc3c(C)cc(=O)oc23)CC1 | 63 | 0 | 0 | 0 | 0
N#CC1=C(SCc2ccccc2Cl)NC(=O)C(C(N)=O)C1 (centres undefined) | 0 | 0 | 0 | 0 | 0
N[C@@H](Cc1cccnn1)C(=O)O | - | 0 | - | - | -
O=C(NCCN1CCCCCC1)c1ccc(N2CCCC2=O)cc1 | 0 | 0 | 55.4[fluorescence artefact?] | 0 | 0
c1ccc(-c2csc(N3CCCCCC3)n2)cc1 | 0 | 0 | 0 | 0 | 0
C/C(=N\O)[C@@H]1C[C@H](CC(=O)O)C1(C)C | - | 0 | - | - | -
SMILES | ERb SRC1 inh | Smad3 FoxH1 inh | ERa SRC1 inh | Candida biofilm | ERa coact pot
O=c1cc(CSc2nnnn2-c2ccccc2)nc(Nc2ccc(F)cc2)[nH]1 | 0 | 0 | 52.7 | 0 | 372.9
CC(=O)Nc1ccc(S(=O)(=O)NCc2ccc3c(c2)cc(C)n3C)cc1 | 0 | 0 | 0 | 0 | 0
CCOC(=O)c1cccc(NC(=O)c2cccs2)c1 | 79 | 0 | 0 | 0 | 0
CCC(=O)Nc1ccc(C(=O)Cn2nc(C(=O)O)c3ccccc3c2=O)cc1 | 61 | 0 | 77[fluorescence artefact?] | 0 | 0
CCCCc1cc(=O)oc2cc(OCC(=O)N3CCc4ccccc43)ccc12 | 0 | 0 | 0 | 0 | 200
Cc1cccc2sc(NC(=O)CSCc3ccccc3)nc12 | 0 | 0 | 0 | 49.8 | 0
N#Cc1cc2c(nc1SC1CCCCC1O)CCCC2 (centres undefined) | 0 | 93 | 0 | 0 | 0
CCN(CC)CC(=O)Nc1ccc(-c2nc3cc(NC(=O)CN(CC)CC)ccc3o2)cc1 | 0 | 0 | 0 | 0 | 0
CCCn1c(SCC(=O)Nc2sc(C)c(C)c2C(=O)OC)nc2c1c(=O)n(C)c(=O)n2C | 0 | 0 | 51.1 | 0 | 246.0
CCSc1ncnc2c1oc1ccccc12 | 0 | 0 | 0 | 0 | 0
CCOC(=O)C1=C(C)S/C(=C\N(C)C)C1=O | 73.3[fluorescence artefact?] | 0 | 53.9 | 0 | 0
O[C@H](CNc1ccccn1)c1ccccc1 | - | 0 | - | - | -
NC(=O)C/C=C/CC(N)=O | - | 0 | - | - | -
O=C(CCn1nnc2ccccc21)N1CCC(O)(c2cccc(F)c2)CC1 | 0 | 0 | 0 | 0 | 0
CCCn1c(=O)c(C(=O)Nc2nnc(CC)s2)c(O)c2ccccc21 | 0 | 52.7[fluorescence artefact?] | 0 | 0 | 0
Cc1ccc(-c2cc(-c3ccc4c(c3)OCO4)c(C#N)c(N)n2)o1 | 0 | 0 | 82[fluorescence artefact?] | 0 | 0
CC1CCCCN1C(=O)CSc1nnc(CSc2ncccn2)n1C (centres undefined) | 0 | 73 | 0 | 0 | 0
Cc1ccc(CNC(=O)C2CCCN(c3nc4ccccc4o3)C2)cc1 (centres undefined) | 0 | 0 | 0 | 0 | 0
O=C(O)c1cccc(S(=O)(=O)NCC2CCCO2)c1 (centres undefined) | 0 | 0 | 0 | 0 | 0
CCCn1c(=N)c(C(=O)NCc2ccc3c(c2)OCO3)cc2c(=O)n3cccc(C)c3nc21 | 53.4[fluorescence artefact?] | 0 | 78.7[fluorescence artefact?] | 0 | 0
Cn1cc(C(=O)NC2CCCCCC2)c(=O)c2cc(S(=O)(=O)N3CCCC3)ccc21 | 0 | 0 | 65 | 0 | 232[fluorescence artefact?]
Cc1cc(C)cc(NC(=O)CSCc2nc3c(nnn3Cc3ccc(F)cc3)c(=O)[nH]2)c1 | 0 | 0 | 0 | 0 | 0
CCOc1ccccc1NC(=S)NCc1ccco1 | 0 | 0 | 0 | 0 | 0
CS(=O)(=O)N(CCc1ccccc1)CC(=O)NCC1CCCO1 (centres undefined) | 0 | 0 | 0 | 0 | 0
CSc1n[nH]c(NCc2ccc(C)cc2)n1 | 0 | 0 | 0 | 0 | 0
SMILES | ERb SRC1 inh | Smad3 FoxH1 inh | ERa SRC1 inh | Candida biofilm | ERa coact pot
CC(=O)Nc1ccc2oc(-c3cc(F)c(F)cc3Cl)nc2c1 | 0 | 0 | 0 | 0 | 0
O=c1oc2ccc3ccccc3c2cc1-c1nc2ccccc2o1 | 0 | 0 | 50.9[fluorescence artefact?] | 0 | 0
NC(=O)c1ccsc1NC(=O)COC(=O)c1ccccc1NCc1ccco1 | 0 | 0 | 0 | 0 | 0
NC1=CC(=O)c2cccc3cccc1c23 | 76[fluorescence artefact?] | 0 | 86[fluorescence artefact?] | 0 | 0
O=C1c2ccccc2C(=O)N1CCCOc1ccccc1 | 0 | 0 | 0 | 0 | 0
CNc1ccc(Br)cc(C(=O)/C=C/c2cc(OC)ccc2OC)c1=O | 65.1[fluorescence artefact?] | 0 | 71.1[fluorescence artefact?] | 0 | 0
CC1(C)C(C=C(Cl)Cl)C1C(=O)N1CCN(c2ccccc2)CC1 (centres undefined) | 0 | 0 | 0 | 0 | 0
Cc1cc(C)n2nc(SCc3cc(=O)n4c(C)cccc4n3)nc2n1 | 0 | 0 | 0 | 0 | 0
O=C(NCc1ccc(Cl)cc1)c1cnn2ccccc12 | 0 | 0 | 0 | 0 | 0
O=C(NCc1ccco1)C1CN(S(=O)(=O)c2ccccc2)CCN1S(=O)(=O)c1ccccc1 (centres undefined) | 0 | 0 | 0 | 0 | 0
CC1CN(C2CCN(C(=O)c3ccccc3Cl)CC2)CC(C)O1 (centres undefined) | 0 | 0 | 0 | 0 | 0
O=C(c1nc2nc(-c3cccs3)cc(C(F)(F)F)n2n1)N1CCN(Cc2ccccc2)CC1 | 0 | 0 | 0 | 0 | 0
